The values that follow come from PubChem BioAssay (EPA / NIEHS).

The source made the active and inactive calls. Rule for the calls: active = hit-call score of the fitted dose curve at least 0.9, where 1 is the maximum; inactive = score below 0.9.

Read-out in assay [1]: Epidermal growth factor receptor (EGFR), EGFR (gene 1956)
The assay can be described thus: BSK_hDFCGF_EGFR: BioMAP Diversity Plus: hDFCGF Assay for Epidermal growth factor receptor (EGFR) Biomarker Activity (AID 2283057). The settings on record: primary human foreskin fibroblasts; actives raise or lower the signal. Summed up:
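EGFR levels by ELISA in human dermal fibroblast cultures, 24 h post-treatment, fitted bidirectionally versus DMSO. Parallel wells stained with sulforhodamine B to detect overt cytotoxicity.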

Read-out in assay [2]: Interleukin-8 (IL8), CXCL8 (gene 3576)
Put plainly: BSK_hDFCGF_IL8: BioMAP Diversity Plus: hDFCGF Assay for Interleukin-8 (IL8) Biomarker Activity (AID 2283058). The settings on record: primary human foreskin fibroblasts; actives raise or lower the signal. Summed up: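 Primary human foreskin fibroblasts (hDFCGF system) dosed with chemical; IL-8 measured by ELISA 24 hours later. Bidirectional curve fitting relative to DMSO baseline; cytotoxicity tracked in parallel cultures by SRB total protein staining.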

Assay [3] in a line: BSK_hDFCGF_Proliferation: Cell Proliferation Assessment in the BioMAP Diversity Plus: hDFCGF Assay (AID 2283059).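 Note: curves fitted for both rise and fall of signal versus DMSO baseline.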 Conditions: primary human foreskin fibroblasts. An outline of the steps: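 Sub-confluent human foreskin fibroblast cultures receive test chemical […]. Relative cell number is quantified by sulforhodamine B staining (0.1%, after 10% TCA fixation) at 560 nm, with bidirectional fitting referenced to DMSO.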

Read-out in assay [4]: Macrophage colony-stimulating factor (MCSF), CSF1 (gene 1435)
The assay can be described thus: BSK_hDFCGF_MCSF: BioMAP Diversity Plus: hDFCGF Assay for Macrophage colony-stimulating factor (MCSF) Biomarker Activity (AID 2283060). The settings on record: primary human foreskin fibroblasts; actives raise or lower the signal. An outline of the steps: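 Human foreskin fibroblast primary cultures; M-CSF measured by ELISA 24 hours after chemical dosing. Bidirectional fitting relative to DMSO, with overt cytotoxicity tracked by parallel SRB total-protein staining (0.1% SRB, 10% TCA fixation, 560 nm).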

A short description of assay [5]: BSK_hDFCGF_SRB: Viability Assessment in the BioMAP Diversity Plus: hDFCGF Assay (AID 2283061).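 Note: cells exposed to compound for 24 h before the read.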 Conditions: primary human foreskin fibroblasts. Summed up:
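Human foreskin fibroblasts in 96-well plates were treated 24 h. Total protein was measured by 0.1% SRB staining after 10% TCA fixation, read at 560 nm. Data were fitted bidirectionally against DMSO.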

Read-out in assay [6]: Monokine induced gamma interferon (MIG), CXCL9 (gene 4283)
The assay can be described thus: BSK_hDFCGF_MIG: BioMAP Diversity Plus: hDFCGF Assay for Monokine induced gamma interferon (MIG) Biomarker Activity (AID 2283063). Conditions: primary human foreskin fibroblasts; actives raise or lower the signal. An outline of the steps:
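MIG/CXCL9 measured by ELISA 24 h after dosing primary human skin fibroblasts. Activity fitted in both directions against DMSO controls. Cytotoxicity was checked in parallel cultures by SRB staining read at 560 nm.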

Read-out in assay [7]: Matrix Metallopeptidase 1 (MMP1), MMP1 (gene 4312)
The assay can be described thus: BSK_hDFCGF_MMP1: BioMAP Diversity Plus: hDFCGF Assay for Matrix Metallopeptidase 1 (MMP1) Biomarker Activity (AID 2283064). Conditions: primary human foreskin fibroblasts; actives raise or lower the signal. An outline of the steps: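 ELISA read-out of MMP1 from human foreskin fibroblasts (primary skin cells), 24 h post-dose. Gain or loss of signal was fitted bidirectionally versus DMSO negative control; cytotoxicity was checked by SRB in parallel cultures.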

Read-out in assay [8]: Vascular cell adhesion molecule 1 (VCAM1), VCAM1 (gene 7412)
The assay can be described thus: BSK_hDFCGF_VCAM1: BioMAP Diversity Plus: hDFCGF Assay for Vascular cell adhesion molecule 1 (VCAM1) Biomarker Activity (AID 2283065).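 For AC50: VCAM-1 protein level quantified by ELISA after 24 h chemical exposure.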 Conditions: primary human foreskin fibroblasts; actives raise or lower the signal. Summed up: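 Human foreskin fibroblast primary cells dosed with chemical, VCAM-1 measured by ELISA at 24 h. Bidirectional curve fitting relative to DMSO as negative control/baseline.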

Read-out in assay [9]: Plasminogen activator inhibitor-1 (PAI1), SERPINE1 (gene 5054)
Put plainly: BSK_hDFCGF_PAI1: BioMAP Diversity Plus: hDFCGF Assay for Plasminogen activator inhibitor-1 (PAI1) Biomarker Activity (AID 2283066). The settings on record: primary human foreskin fibroblasts; actives raise or lower the signal. An outline of the steps: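 PAI-1 levels in human dermal foreskin fibroblasts were quantified by ELISA 24 h after dosing, with gain or loss analysed against DMSO. Overt cytotoxicity was checked by sulforhodamine B total-protein staining in parallel cultures.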

Read-out in assay [10]: Intercellular Adhesion Molecule 1 (ICAM1), ICAM1 (gene 3383)
The assay can be described thus: BSK_KF3CT_ICAM1: BioMAP Diversity Plus: KF3CT Assay for Intercellular Adhesion Molecule 1 (ICAM1) Biomarker Activity (AID 2283067). The settings on record: primary human keratinocytes with fibroblasts; actives raise or lower the signal. Summed up: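 Human keratinocyte–foreskin fibroblast co-culture was treated for 24 h. Cell-surface ICAM-1 was quantified by ELISA, fitted bidirectionally relative to DMSO. Cytotoxicity was checked in parallel cultures by SRB total-protein staining.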

Read-out in assay [11]: Interferon-gamma inducible Protein 10 (IP10), CXCL10 (gene 3627)
The assay can be described thus: BSK_KF3CT_IP10: BioMAP Diversity Plus: KF3CT Assay for Interferon-gamma inducible Protein 10 (IP10) Biomarker Activity (AID 2283068). The settings on record: primary human keratinocytes with fibroblasts; actives raise or lower the signal. Summed up:
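ELISA read-out of IP-10 after 24 h chemical dosing of human skin primary co-culture (keratinocytes, foreskin fibroblasts). Gain or loss of signal relative to DMSO, bidirectional curve fit.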

Assay [12] in a line: BSK_KF3CT_SRB: Viability Assessment in the BioMAP Diversity Plus: KF3CT Assay (AID 2283069).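 Note: read 24 h after compound addition.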 Conditions: primary human keratinocytes with fibroblasts. Summed up:
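SRB read-out at 560 nm (0.1% stain, TCA-fixed cells) gauges overt cytotoxicity in a human skin keratinocyte–fibroblast co-culture 24 h post-dosing. Signal change was fitted bidirectionally relative to DMSO control.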

Read-out in assay [13]: Interleukin-1 alpha (IL1a), IL1A (gene 3552)
Put plainly: BSK_KF3CT_IL1a: BioMAP Diversity Plus: KF3CT Assay for Interleukin-1 alpha (IL1a) Biomarker Activity (AID 2283070). Conditions: primary human keratinocytes with fibroblasts; actives raise or lower the signal. An outline of the steps:
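Primary skin co-culture (keratinocytes, foreskin fibroblasts), 24 h exposure; ELISA for IL-1a; bidirectional curve fit vs DMSO.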

Read-out in assay [14]: TIMP metallopeptidase inhibitor 2 (TIMP2), TIMP2 (gene 7077)
The assay can be described thus: BSK_KF3CT_TIMP2: BioMAP Diversity Plus: KF3CT Assay for TIMP metallopeptidase inhibitor 2 (TIMP2) Biomarker Activity (AID 2283071). Conditions: primary human keratinocytes with fibroblasts; actives raise or lower the signal. An outline of the steps: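 TIMP-2 measured by ELISA at 24 h in human keratinocyte/fibroblast primary co-cultures exposed to chemicals. Both increases and decreases were fitted against DMSO. Parallel cultures were stained with SRB for total protein as an overt-cytotoxicity check.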

Read-out in assay [15]: Transforming growth factor beta 1 (TGFb1), TGFB1 (gene 7040)
Put plainly: BSK_KF3CT_TGFb1: BioMAP Diversity Plus: KF3CT Assay for Transforming growth factor beta 1 (TGFb1) Biomarker Activity (AID 2283072). The settings on record: primary human keratinocytes with fibroblasts; actives raise or lower the signal. An outline of the steps: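 ELISA quantifies TGF-b1 at 24 h post-dose in a primary human skin co-culture of keratinocytes and fibroblasts, with gain or loss judged against DMSO. Parallel SRB total-protein staining flags overt cytotoxicity.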

Read-out in assay [16]: C-C motif chemokine 2 (Homo sapiens) (UniProt P13500)
The assay can be described thus: BSK_KF3CT_MCP1: BioMAP Diversity Plus: KF3CT Assay for Monocyte Chemoattractant Protein 1 (MCP1/CCL2) Biomarker Activity (AID 2283073). The settings on record: primary human keratinocytes with fibroblasts; actives raise or lower the signal. An outline of the steps: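 Human keratinocyte–foreskin fibroblast co-culture; MCP-1 measured by ELISA 24 h after dosing. Bidirectional fit vs DMSO; cytotoxicity tracked by SRB total protein in parallel cultures.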

Read-out in assay [17]: Matrix Metallopeptidase 9 (MMP9), MMP9 (gene 4318)
Put plainly: BSK_KF3CT_MMP9: BioMAP Diversity Plus: KF3CT Assay for Matrix Metallopeptidase 9 (MMP9) Biomarker Activity (AID 2283074).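 For AC50: MMP9 protein level quantified by ELISA in the co-culture.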 The settings on record: primary human keratinocytes with fibroblasts; actives raise or lower the signal. Summed up: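 ELISA read-out of MMP-9 at 24 h post-dosing in a co-culture of human skin keratinocytes and foreskin fibroblasts. Gain or loss of signal was fitted in both directions against DMSO.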

Read-out in assay [18]: urokinase plasminogen activator (uPA), PLAU (gene 5328)
The assay can be described thus: BSK_KF3CT_uPA: BioMAP Diversity Plus: KF3CT Assay for urokinase plasminogen activator (uPA) Biomarker Activity (AID 2283075). Conditions: primary human keratinocytes with fibroblasts; actives raise or lower the signal. An outline of the steps: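 Skin co-culture (keratinocytes + foreskin fibroblasts), human primary; 24 h post-dose; uPA by ELISA; gain/loss fit vs DMSO baseline.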

Read-out in another assay: CD40, CD40 (gene 958)
The assay can be described thus: BSK_LPS_CD40: BioMAP Diversity Plus: LPS Assay for CD40 Biomarker Activity (AID 2283076). Conditions: primary human HUVEC with PBMC; actives raise or lower the signal. An outline of the steps: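 HUVEC plus PBMC co-culture stimulated with LPS; CD40 quantified by ELISA 24 h after compound dosing. Fitting was bidirectional relative to DMSO. SRB staining of parallel cultures flagged overt cytotoxicity.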

Read-out in assay [19]: TIMP metallopeptidase inhibitor 1 (TIMP1), TIMP1 (gene 7076)
The assay can be described thus: BSK_hDFCGF_TIMP1: BioMAP Diversity Plus: hDFCGF Assay for TIMP metallopeptidase inhibitor 1 (TIMP1) Biomarker Activity (AID 2283062). The settings on record: primary human foreskin fibroblasts; actives raise or lower the signal. An outline of the steps:
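Human foreskin fibroblast primary cultures dosed for 24 h; secreted/surface TIMP-1 quantified by ELISA. Bidirectional curve fitting against DMSO baseline; cytotoxicity tracked in parallel cultures by SRB total-protein staining.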

The term AC50 denotes the concentration giving half of the maximal activity seen. For `Cc1c(C)c2c(c(C)c1O)CCC(C)(COc1ccc(CC3SC(=O)NC3=O)cc1)O2` (stereo unspecified), the AC50 in [1] was 8.04 µM (active); in assay [2], 27.8 µM (active); in assay [3] it was 6.8 µM (active); in assay [4], 11.7 µM (active); in assay [5], 19.2 µM (active); in [6] it was 20 µM (active). Besides, the AC50 is 24.8 µM (active) in assay [7]; 11.8 µM (active) in assay [8]; 8.87 µM (active) in assay [9]; 14.1 µM (active) in assay [10]; 11.3 µM (active) in [11]; 13.8 µM (active) in assay [12]. Also, the concentration at half-maximal activity (AC50) in assay [13] was 29.5 µM (active); in assay [14] it was 20 µM (active); in assay [15] it was 20.9 µM (active); in assay [16] it was 15.1 µM (active); in [17] it was 12.7 µM (active); in [18], 12 µM (active). For the same compound, the concentration at half-maximal activity (AC50) in the assay with CD40, CD40 (gene 958) is 28.7 µM (active).

For `S=c1[nH]c2ccccc2s1`, the result in [1], in [2], in [3], in assay [4], in [19] and in [6] was inactive. In addition, the result in [7], in assay [8], in [9], in assay [10], in [11] and in assay [12] was inactive. Moreover, the result in assay [13], in assay [14], in [15], in assay [16], in [17] and in assay [18] was inactive. Moreover, the outcome with CD40, CD40 (gene 958) was inactive.

Turning to `O=C(N[C@@H](c1ccccc1)[C@@H]1CCCCN1)c1cccc(C(F)(F)F)c1Cl`, the outcome in assay [1], in [2], in assay [4], in assay [5], in assay [19] and in assay [6] was inactive. Further, the result in [7] and in assay [16] was inactive. Besides, the half-maximal activity concentration (AC50) in assay [3] was 28.7 µM (active); in [9], 9.69 µM (active); in assay [10], 30.7 µM (active); in assay [11] it was 37.1 µM (active); in assay [12], 30.3 µM (active); in assay [14], 12.4 µM (active). For the same compound, the AC50 in [15] was 20 µM (active); in [17], 30.8 µM (active); in assay [18], 32.5 µM (active); in the assay with CD40, CD40 (gene 958), 20 µM (active).
